PubChem BioAssay (NCATS)
Unmarked numbers belong to inactive results. Records with an inconclusive call do not appear. Where a call stands in place of a potency, no number is given. Active and inactive are the calls of the source. Unless noted, the call rests on the fitted dose curve; in most records, active means well fitted curve in the direction sought with a large enough effect; inconclusive means small, poorly fitted or top-dose-only effect, or another doubt; inactive means no such curve, though single readings can be large; an effect the other way counts as inactive or inconclusive. Peptide text beside a SMILES is read from it.

How the values were obtained:
[1] = qHTS Assay for Identification of Small Molecule Agonists for Thrombopoietin (TPO) Signaling Pathway (AID 917); further: potency means the concentration at half of the fitted maximal effect
How it was run: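 IL-3-dependent murine pro-B Ba/F3 cells, stably transfected with human TPO receptor and GpIIb-promoter luciferase, are incubated 24 hrs at 37 C with test compound and 26 pM TPO; luciferase signal is read after 10 min at room temperature.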

[2] = target: Muscarinic acetylcholine receptor M1 (Rattus norvegicus) (UniProt P08482); assay: qHTS Assay for Antagonists of Acetylcholine Muscarinic M1 Receptor: Measurement of IP-One Response (AID 944); further: nearly all actives have a fitted effect of over 75% in size; further: potency means the concentration at half of the fitted maximal effect
How it was run: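 CHO cells expressing rat M1 receptor, recovered overnight, were pre-incubated 10 min with compound, then stimulated 30 min with carbachol at EC80 (200 nM) in LiCl-containing buffer, pH 7.4. IP1 accumulation was read by HTRF (620/665 nm).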

[3] = target: Pyruvate kinase PKM (Homo sapiens) (UniProt P14618); assay: qHTS Assay for Activators of Human Muscle Pyruvate Kinase (AID 954; active means well fitted curve in the direction sought with a large enough effect, not every such curve was filed as active)
How it was run: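 Human PKM2 activity is measured as ATP generation, detected by luciferase-coupled luminescence. The enzyme (0.1 nM) acts on 0.5 mM PEP and 0.1 mM ADP for 1 h at ambient temperature; data are normalized to uninhibited and full-inhibition wells.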

[4] = target: Pyruvate kinase PKM (Homo sapiens) (UniProt P14618); assay: qHTS Assay for Inhibitors of Human Muscle Pyruvate Kinase (AID 958); settings: purified human PKM enzyme activity
How it was run: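 Luminescence from a luciferase ATP-detection/stop reagent reported PKM2 activity. Reactions contained 0.1 nM purified human enzyme, 0.5 mM PEP, 0.1 mM ADP and 7 mM MgCl2 at pH 7.2, run 1 h at RT.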

[5] = target: Pyruvate kinase (Leishmania mexicana) (UniProt Q27686); assay: qHTS Validation Assay for Activators of Leishmania Mexicana Pyruvate Kinase (AID 959)
How it was run: (§1)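 Eight-point qHTS titrations in triplicate, data normalized to DMSO neutral control. Reaction: 0.2 nM LmPYK E451W mutant, 0.5 mM PEP, 0.1 mM ADP, 7 mM MgCl2, pH 7.2, one hour at room temperature; luminescent ATP detection.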

[6] = qHTS Assay for Identification of Small Molecule Agonists for Hypoxia Response Element Signaling Pathway (AID 914; active means well fitted activation curve with a large enough effect in the signal ratio, with a control signal flat, not every such curve was filed as active; the % refers to the signal ratio); settings: ME-180 HRE-bla reporter, beta-lactamase ratio, CoCl2, 17 h; active compounds read high
How it was run: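 HRE-bla ME-180 cells with beta-lactamase reporter under hypoxia response element, compounds with EC50 CoCl2 for 17 hours at 37 C. CCF4 substrate, 460nm/530nm emission ratio gave %Activity; AC50 from titration series.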

[7] = Cell Viability - LYMP2-001 (AID 921); further: nearly all actives have a fitted effect of over 70% in size; further: potency means the concentration at half of the fitted maximal effect
How it was run: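 A lymphoblastoid cell line of human origin was treated with library compounds across a concentration series for 24 hours, and viable cell number was estimated from ATP-driven luciferase light output. Hill modeling gave AC50.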

[8] = Confirmation and Secondary Assay for Modulators of Hemoglobin Beta Chain Splicing at IVS2 705 locus (AID 930);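 further: HeLa cells stably expressing the EGFP-705 splicing reporter; GFP fluorescence per well restored by corrected splicing of the IVS2-705 intron in EGFP; series mostly up to about 46 µM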
How it was run: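 HeLa cells stably carrying EGFP interrupted by mutant beta-globin intron 2 (IVS2-705) treated 2 days at 37C with compound; 500 nM antisense PNA as control. Correct splicing read as total peak GFP intensity per well by laser-scanning cytometry.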

[9] = MultiTox-Fluor Cytotoxicity Assay - LYMP1-001 - Dead Cells (AID 946); further: potency means the concentration at half of the fitted maximal effect
How it was run: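 Cytotoxicity as increased dead-cell protease fluorescence (bis-AAF-R110, 485/520 nm), read 60 min after MultiTox-Fluor reagent. Human lymphoblastoid line exposed 16 h; Hill-fitted AC50, with DMSO as 0% and 15 uM tetraoctylammonium bromide as 100%.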

[10] = MultiTox-Fluor Cytotoxicity Assay - LYMP1-001 - Live Cells (AID 947); further: potency means the concentration at half of the fitted maximal effect
[11] = Cell Viability - LYMP1-002 - Assay at 16 hr (AID 948); further: potency means the concentration at half of the fitted maximal effect
How it was run: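 In this qHTS, lymphoblastoid LYMP1-002 cells (human) receive compounds for 16 hr at 37 C. Viability is taken from CellTiter-Glo ATP luminescence, and AC50 derives from standard Hill fits.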

[12] = MultiTox-Fluor Cytotoxicity Assay - LYMP1-002 - Live Cells (AID 955); further: potency means the concentration at half of the fitted maximal effect
How it was run: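 Human lymphoblastoid LYMP1-002 cells, 2500/well in complete medium, rested 5 hr at 37 C, then exposed to compounds for 16 hr at 37 C. Live-cell protease cleavage of GF-AFC read by fluorescence (Ex/Em 405/510) after 60 min at room temperature; AC50 from Hill fits.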

[13] = MultiTox-Fluor Cytotoxicity Assay - LYMP1-002 - Dead Cells (AID 960); further: nearly all actives have a fitted effect of over 60% in size
How it was run: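 Human lymphoblastoid cells (LYMP1-002), 2500/well in complete medium, were exposed to compounds for 16 hr at 37 C. Dead-cell protease activity was read as bis-AAF-R110 fluorescence (Ex/Em 485/520), normalized to DMSO and 15 uM tetraoctylammonium bromide; AC50 from Hill fits.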

[14] = MultiTox-Fluor Cytotoxicity Assay - LYMP1-003 - Dead Cells (AID 961); further: nearly all actives have a fitted effect of over 70% in size; further: potency means the concentration at half of the fitted maximal effect
How it was run: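 Dead-cell protease release, detected as bis-AAF-R110 fluorescence at 485/520 nm, was measured in LYMP1-003 cells after 16 h compound treatment at 37 C. AC50 values came from Hill-modeled qHTS curves normalized to DMSO (0%) and 15 uM tetraoctylammonium bromide (100%).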

[15] = MultiTox-Fluor Cytotoxicity Assay - LYMP1-003 - Live Cells (AID 962); further: potency means the concentration at half of the fitted maximal effect
How it was run: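 LYMP1-003 human lymphoblastoid cells (2500/well) in complete medium were preincubated 5 hr at 37 C, then exposed to compounds for 16 hr at 37 C. Live-cell protease cleavage of GF-AFC read by fluorescence (Ex/Em 405/510); AC50 from Hill fits.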

[16] = Cell Viability - LYMP1-003 - Assay at 24 hr (AID 963); further: potency means the concentration at half of the fitted maximal effect
How it was run: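 Human lymphoblastoid LYMP1-003 cells (2500/well) were rested 5 hr at 37 C, then exposed to compounds in complete medium for 24 hr at 37 C. Cellular ATP was quantified by CellTiter-Glo luminescence, and AC50 values came from Hill fits of concentration-response data.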

[17] = Cell Viability - LYMP1-003 - Assay at 40 hr (AID 964); further: nearly all actives have a fitted effect of over 60% in size; further: potency means the concentration at half of the fitted maximal effect
How it was run: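 Human lymphoblastoid LYMP1-003 cells, 2500/well in complete medium, rested 5 hr at 37 C, then exposed to compounds for 40 hr at 37 C. Viability read as intracellular ATP by CellTiter-Glo luminescence; AC50 from Hill fits of concentration-response data.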

[18] = qHTS Assay for Identification of Small Molecule Antagonists for Thrombopoietin (TPO) Signaling Pathway (AID 918); settings: TPO-dependent cell signaling reporter, antagonist mode; further: potency means the concentration at half of the fitted maximal effect; nearly all actives have a fitted effect of over 60% in size
How it was run: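 Murine Ba/F3 cells stably expressing human TPO receptor and a Glycoprotein IIb promoter–luciferase reporter were IL-3-starved overnight, treated with compounds plus TPO (26 pM final, its EC50) for 24 hrs at 37 C, then read by luminescence.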

[19] = target: Pyruvate kinase (Leishmania mexicana) (UniProt Q27686); assay: qHTS Validation Assay for Inhibitors of Leishmania Mexicana Pyruvate Kinase (AID 945); further: potency means the concentration at half of the fitted maximal effect
How it was run: as §1

[20] = qHTS Assay for Identification of Small Molecule Agonists for NFkB Signaling Pathway (AID 928; calls by dose curve); settings: NFkB beta-lactamase reporter cells, blue/green ratio
How it was run: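 ME-180 NFkB-bla cells carry a beta-lactamase reporter under an NFkB response element. Compound plus 10 pM TNF alpha (final) was applied for 5 hrs at 37 C. After 2 hrs with LiveBLAzer substrate, 460/530 nm emission was read at 405 nm excitation.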

Muscarinic acetylcholine receptor M1 (Rattus norvegicus), sequence (P08482 whole entry, looked up): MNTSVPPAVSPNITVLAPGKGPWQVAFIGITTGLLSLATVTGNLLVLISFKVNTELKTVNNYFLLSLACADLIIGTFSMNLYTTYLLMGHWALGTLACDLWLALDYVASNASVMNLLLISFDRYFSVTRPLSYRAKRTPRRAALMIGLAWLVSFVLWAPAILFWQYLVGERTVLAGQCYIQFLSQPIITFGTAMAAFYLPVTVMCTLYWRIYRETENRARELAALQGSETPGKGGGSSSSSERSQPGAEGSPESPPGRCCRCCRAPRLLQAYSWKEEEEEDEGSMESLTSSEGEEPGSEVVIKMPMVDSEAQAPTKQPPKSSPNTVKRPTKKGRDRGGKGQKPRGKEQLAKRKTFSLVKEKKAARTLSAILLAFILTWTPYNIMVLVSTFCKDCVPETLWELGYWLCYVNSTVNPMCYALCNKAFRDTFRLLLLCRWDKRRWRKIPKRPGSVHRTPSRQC
Pyruvate kinase (Leishmania mexicana), sequence (Q27686 2-499 E452W): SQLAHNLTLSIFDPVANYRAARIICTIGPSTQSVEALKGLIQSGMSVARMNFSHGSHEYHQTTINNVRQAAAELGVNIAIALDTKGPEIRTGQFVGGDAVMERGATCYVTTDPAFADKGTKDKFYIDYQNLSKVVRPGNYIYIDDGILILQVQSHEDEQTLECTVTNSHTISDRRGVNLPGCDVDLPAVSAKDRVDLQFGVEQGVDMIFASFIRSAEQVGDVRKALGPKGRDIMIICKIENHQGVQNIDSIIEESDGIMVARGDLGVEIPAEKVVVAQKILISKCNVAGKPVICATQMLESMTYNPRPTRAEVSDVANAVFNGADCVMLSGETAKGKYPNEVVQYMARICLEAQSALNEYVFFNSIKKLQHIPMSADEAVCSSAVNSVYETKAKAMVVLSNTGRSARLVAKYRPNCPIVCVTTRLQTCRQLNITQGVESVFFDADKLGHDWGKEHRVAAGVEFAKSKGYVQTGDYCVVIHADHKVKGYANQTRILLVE
Pyruvate kinase PKM (Homo sapiens), sequence (P14618 whole entry, looked up): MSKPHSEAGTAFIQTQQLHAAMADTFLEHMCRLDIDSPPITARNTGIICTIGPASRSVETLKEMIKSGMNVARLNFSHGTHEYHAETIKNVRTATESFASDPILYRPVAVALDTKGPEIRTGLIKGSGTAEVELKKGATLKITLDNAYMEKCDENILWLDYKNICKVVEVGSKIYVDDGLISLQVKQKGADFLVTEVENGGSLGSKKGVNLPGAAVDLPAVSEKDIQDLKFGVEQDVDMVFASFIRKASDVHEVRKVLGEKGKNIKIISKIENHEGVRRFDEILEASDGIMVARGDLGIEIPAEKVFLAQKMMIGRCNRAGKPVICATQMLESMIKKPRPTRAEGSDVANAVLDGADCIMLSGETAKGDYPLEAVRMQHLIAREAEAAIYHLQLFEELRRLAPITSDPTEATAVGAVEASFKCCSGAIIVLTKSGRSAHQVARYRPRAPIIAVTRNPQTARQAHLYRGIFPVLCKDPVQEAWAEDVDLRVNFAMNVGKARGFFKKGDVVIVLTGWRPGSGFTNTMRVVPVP

Q: With O=Nc1c(-c2c(O)[nH]c3cc(Br)ccc23)[nH]c2ccccc12 as the compound, how does the Potency [1] read?
A: 0.251 µM (active)

Q: And the Potency [2]?
A: 14.1 µM (active)

Q: And the outcome [3]?
A: inactive

Q: What about the Potency [4] of the same compound?
A: 15.8 µM (active)

Q: What about the Potency [5] of the same compound?
A: inactive

Q: For c1ccc2[nH]c(-c3cscn3)nc2c1, which activation [6] is on record?
A: -2.82%

Q: And the Potency [7]?
A: inactive

Q: And the Potency [8]?
A: inactive

Q: What about the Potency [9] of the same compound?
A: inactive

Q: And the Potency [10]?
A: inactive

Q: And the Potency [11]?
A: inactive

Q: And the Potency [12]?
A: inactive

Q: What about the outcome [13] of the same compound?
A: inactive

Q: What about the Potency [14] of the same compound?
A: inactive

Q: What about the Potency [15] of the same compound?
A: inactive

Q: What about the Potency [16] of the same compound?
A: inactive

Q: What about the Potency [17] of the same compound?
A: inactive

Q: Which results are given for NCCCCNCCCN?
A: Potency [18]: 6.31 µM (active); Potency [8]: inactive; Potency [19]: inactive; outcome [3]: inactive

Q: For C[C@H](Cc1ccc(O)c(O)c1)[C@@H](C)Cc1ccc(O)c(O)c1, which Potency [18] is on record?
A: 5.01 µM (active)

Q: What about the Potency [2] of the same compound?
A: inactive

Q: What about the Potency [19] of the same compound?
A: inactive

Q: What about the outcome [3] of the same compound?
A: inactive

Q: For Cc1cccc(C#Cc2ccccc2)n1, which Potency [1] is on record?
A: 1 µM (active)

Q: And the Potency [19]?
A: 15.8 µM (active)

Q: And the outcome [3]?
A: inactive

Q: What about the Potency [4] of the same compound?
A: 25.1 µM (active)

Q: And the Potency [5]?
A: inactive

Q: For CN1C(C(=O)Nc2ccccn2)=C(O)c2sccc2S1(=O)=O, which activation [6] is on record?
A: -9.7%

Q: And the Potency [8]?
A: inactive

Q: Which results are given for CN(C)c1ccc2nc3ccc(=[N+](C)C)cc-3sc2c1?
A: Potency [7]: 10 µM (active); Potency [9]: 10 µM (active); Potency [10]: 10 µM (active); Potency [11]: 12.6 µM (active); Potency [12]: 12.6 µM (active); Potency [14]: 39.8 µM (active); Potency [15]: 7.94 µM (active); Potency [16]: 7.94 µM (active); Potency [17]: 3.98 µM (active)

Q: For NC(=NCc1ccccc1)NC(=O)c1nc(Cl)c(N)nc1N, which Potency [1] is on record?
A: 12.6 µM (active)

Q: What about the Potency [8] of the same compound?
A: inactive

Q: What about the Potency [19] of the same compound?
A: inactive

Q: What about the outcome [3] of the same compound?
A: inactive

Q: With Cc1nc2n(c(=O)c1CCN1CCC(c3noc4cc(F)ccc34)CC1)CCCC2 as the compound, how does the Potency [1] read?
A: inactive

Q: And the Potency [19]?
A: inactive

Q: With O=c1c(O)c(-c2cc(O)c(O)c(O)c2)oc2cc(O)cc(O)c12 as the compound, how does the Potency [18] read?
A: 10 µM (active)

Q: And the Potency [2]?
A: inactive

Q: What about the Potency [19] of the same compound?
A: inactive

Q: And the outcome [3]?
A: inactive

Q: What about the Potency [5] of the same compound?
A: 2 µM (active)

Q: With O=c1cc(N2CCOCC2)oc2c(-c3ccccc3)cccc12 as the compound, how does the Potency [20] read?
A: 7.08 µM (active)

Q: And the Potency [19]?
A: inactive

Q: And the outcome [3]?
A: inactive

Q: With CNC[C@H](O)c1ccc(O)c(O)c1 as the compound, how does the Potency [1] read?
A: inactive

Q: And the Potency [19]?
A: inactive

Q: What about the outcome [3] of the same compound?
A: inactive

Q: With COC(=O)[C@H](Cc1ccccc1)NC(=O)[C@@H](N)CC(=O)O (H-Asp-Phe-OMe) as the compound, how does the Potency [7] read?
A: inactive

Q: And the Potency [9]?
A: inactive

Q: What about the Potency [10] of the same compound?
A: inactive

Q: And the Potency [11]?
A: inactive

Q: And the Potency [12]?
A: inactive

Q: What about the Potency [14] of the same compound?
A: inactive

Q: And the Potency [15]?
A: inactive

Q: What about the Potency [16] of the same compound?
A: inactive

Q: What about the Potency [17] of the same compound?
A: inactive

Q: With CCc1nc(N)nc(N)c1-c1ccc(Cl)cc1 as the compound, how does the Potency [7] read?
A: inactive

Q: And the Potency [8]?
A: inactive

Q: What about the Potency [9] of the same compound?
A: inactive

Q: What about the Potency [10] of the same compound?
A: inactive

Q: And the Potency [11]?
A: inactive

Q: What about the Potency [12] of the same compound?
A: inactive

Q: What about the outcome [13] of the same compound?
A: inactive

Q: And the Potency [14]?
A: inactive

Q: What about the Potency [15] of the same compound?
A: inactive

Q: What about the Potency [17] of the same compound?
A: 7.94 µM (active)

Q: What does the source list for CC(=O)Nc1ccc(O)cc1?
A: Potency [7]: inactive; Potency [9]: inactive; Potency [10]: inactive; Potency [11]: inactive; Potency [12]: inactive; outcome [13]: inactive; Potency [14]: inactive; Potency [15]: inactive; Potency [16]: inactive; Potency [17]: inactive
